Screening data as filed in PubChem.
Compounds with a hit are over-represented: about 32% of the library has one in this group of screens.
PostGolgi ctrl – growth inhibition of yeast control strain, primary screen, counter-screen for post-Golgi transport modulator project | efflux-deficient yeast background strain, growth absorbance A615, 16 h | inhibition, % at 10 µM | hit rate 5% among 98,000
CYP2C9 act – human CYP2C9 activators, primary screen, biochemical, luminescence; Cytochrome P450 2C9 (Homo sapiens), P11712; recombinant CYP2C9, luciferin-H conversion; stronger effect = higher value; factor 1 = untreated enzyme, 0 = blocked; activation factor at 5 µM; hit rate 1.4% among 96,000; AID 1024, 2008;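 active = activation factor of 2 or more for CYP2C9 at a 5 µM dose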;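 note: 0 = sulfaphenazole-blocked wells and 1 = vehicle-only wells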
PostGolgi yeast – phenotypic screen on post-Golgi transport, primary screen | post-Golgi transport phenotypic cell assay | inhibition, % at 10 µM | hit rate 0.9% among 98,000;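 note: yeast cells grown in 1536-well plates; yeast grown about 18 h at 30C before absorbance read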
CYP2C19 inhib – blockers of cytochrome P450 2C19 activity – biochemical, luminescence, ADME assay, primary screen | P33261 | CYP2C19 Supersomes, luciferin-H EGE luminescence, 30 min | inhibition, % at 5 µM | hit rate 21% among 96,000 | AID 778, 2007;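 active = CYP2C19 inhibition above a set limit at 5 µM in the primary screen, cut at about 50% in these data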;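 note: plate controls were negative control wells for no effect and 2.5 mM tranylcypromine positive control for full effect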
Target sequence (P33261 whole entry, looked up): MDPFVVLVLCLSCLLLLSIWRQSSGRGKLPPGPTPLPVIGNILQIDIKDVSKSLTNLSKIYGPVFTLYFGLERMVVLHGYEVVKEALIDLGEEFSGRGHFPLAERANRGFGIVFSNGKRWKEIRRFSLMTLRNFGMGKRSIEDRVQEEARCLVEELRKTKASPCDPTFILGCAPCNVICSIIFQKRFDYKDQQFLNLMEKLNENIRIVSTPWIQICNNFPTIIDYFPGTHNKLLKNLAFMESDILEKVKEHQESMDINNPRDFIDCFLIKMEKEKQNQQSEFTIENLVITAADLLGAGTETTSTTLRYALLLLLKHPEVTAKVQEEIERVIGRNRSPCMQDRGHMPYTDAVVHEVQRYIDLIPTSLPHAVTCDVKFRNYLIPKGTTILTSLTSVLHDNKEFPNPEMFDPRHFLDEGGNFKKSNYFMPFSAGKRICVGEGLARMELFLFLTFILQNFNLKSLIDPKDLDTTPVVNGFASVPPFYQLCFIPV
CYP2C9 inh – blockers of cytochrome P450 2C9 activity – biochemical, luminescence, ADME assay, primary screen; hit rate 20% among 96,000; CYP2C9 Supersomes, luciferin-H conversion; P11712; inhibition, % at 5 µM;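 active = blocking of liver enzyme CYP2C9 beyond about 50% at 5 µM, limit read from the data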
CYP2C19 activ – human CYP2C19 activators, primary screen, biochemical, luminescence. Cytochrome P450 2C19 (Homo sapiens), P33261. 96,000 tested, under 10 active. AID 1025, 2008. activation factor at 5 µM. recombinant CYP2C19, luciferin-H EGE luminescence; stronger effect = higher value; 0 = fully inhibited enzyme, 1 = untreated enzyme;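 active = activation factor of at least 2 at 5 µM in the primary screen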;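 note: 0 = wells with 2.5 mM tranylcypromine and 1 = vehicle-only wells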
An asterisk follows results filed as active; / = no result given. Cut-off read from the data, not from the text of the source, unless noted: active = inhibition above about 30%; inactive = the rest.

SMILES	PostGolgi ctrl	CYP2C9 act	PostGolgi yeast	CYP2C19 inhib	CYP2C9 inh	CYP2C19 activ
Cc1ccc(CN2C(=O)CCC2C(=O)NCCN(CC(C)C)CC(C)C)cc1 (stereo not given)	7.2	0.7	16.6	7.9	27.4	0.9
Cc1ccc(-n2c(SCC(=O)Nc3ccc4c(c3)OCO4)nnc2-c2cccs2)cc1	2.2	1	-6.6	18.4	1.7	0.8
COc1ccc(S(=O)(=O)N(CC(=O)Nc2cc(C)on2)Cc2ccccc2)cc1	15.7	1	1.2	80.7*	0.9	0.2
Cc1nccn1Cc1cccc2ccccc12	3.9	0.7	7.4	51.4*	27.0	0.5
Cc1csc(NC(=O)CCn2c(=O)sc3ccccc32)n1	10.0	3.6*	-4.9	79.2*	-255.6	0.2
COc1ccc2c(COC(=O)c3n[nH]c4ccccc34)cc(=O)oc2c1	19.9	0.4	12.8	17.0	55.5*	0.8
O=C(COC(=O)c1cc[n+]([O-])cc1)NCC12CC3CC(CC(C3)C1)C2	-3.1	1.1	-5.3	-3.5	-11.5	1
O=C(c1ccccc1NS(=O)(=O)c1ccc(Br)s1)N1CCCC1	24.0	0.9	-1.8	69.4*	8.4	0.3
COC(=O)[C@H](C)NC(=O)Nc1ccc(C)c(C)c1	1.5	0.7	-4.3	24.3	30.8	0.8
CC(=O)Nc1ccc(S(=O)(=O)c2c(N)n(CCN3CCOCC3)c3nc4ccccc4nc23)cc1	-0.7	0.8	-1.1	-6.8	22.9	1.1
CCC(C)n1cnc2c(c1=O)c1nc3ccccc3nc1n2Cc1ccccc1OC (stereo not given)	7.0	0.3	-3.8	21.5	68.9*	0.8
CC(=O)c1c(C)n(CCO)c2ccc(O)cc12	-1.4	1.1	-7.0	4.2	-14.9	1
COc1cccc(-c2nc3n(n2)C(c2cccs2)C(C(=O)Nc2cccnc2)=C(C)N3)c1 (stereo not given)	-5.0	0	-1.4	77.0*	98.7*	0.2
Nc1c(N(C(=O)Nc2ccc(Cl)c(Cl)c2)C2CCCC2)c(=O)[nH]c(=O)n1Cc1ccccc1	4.9	1.1	-4.8	-25.1	-5.0	1.3
O=C(O)C1C2CCCCC2=C2CCCCC2C1C(=O)O (stereo not given)	5.0	0.8	5.2	3.7	24.0	1
CCCN1C2=C(C(=O)CC(C)(C)C2)C(c2ccc(F)cc2)C2=C1c1ccccc1C2=O (stereo not given)	4.7	0.3	0.3	-14.2	74.6*	1.1
COc1cccc(CNC(=O)Cc2c(C(=O)O)[nH]c3ccccc23)c1	16.3	0.5	0.6	0.2	52.3*	1
CC(Sc1nc(-c2ccccc2)nc2c1COC(C)(C)C2)C(=O)N1CCOCC1 (stereo not given)	10.0	0.7	-4.8	45.6	27.1	0.5
CCCCCCC/C(C)=N/NC(=O)CC(=O)NCCc1ccccc1	7.8	0.4	-3.3	22.7	64.9*	0.8
Cc1ccc(-c2cc(C(=O)NCc3ccco3)c3ccccc3n2)o1	7.0	0.8	10.8	-5.8	15.4	1.1
COc1ccc(-n2c(COc3cccc(C)c3)nnc2SCC(=O)NCc2ccco2)cc1	10.4	0.8	-3.2	27.6	20.8	0.7
COc1cc(C=O)ccc1OCCOCCOc1c(C)cc(Cl)cc1Cl	13.2	/	4.8	/	/	/
CCCCCCCC1(C)NC(=O)N(c2ccccc2)N1 (stereo not given)	0.3	0.8	13.2	56.8*	24.2	0.4
COc1ccc(Cn2c3nc4ccccc4nc3c3c(=O)n(Cc4ccco4)cnc32)cc1	/	0.4	/	32.3	62.2*	0.7
COc1ccc(S(=O)(=O)N(C)CC(=O)Nc2ccc(C(F)(F)F)cc2)cc1Cl	7.0	0.4	-6.0	6.7	56.6*	0.9
Cc1nc(-c2ccccc2)sc1-c1nc(-c2cccnc2)ncc1S(=O)(=O)c1ccccc1	32.1*	0.2	2.2	45.4	77.0*	0.5
O=C1CC(SCCc2nc3ccccc3[nH]2)C(=O)N1c1ccc(Cl)cc1 (stereo not given)	1.8	0.6	1.9	19.7	35.8	0.8
